# How the values were obtained:
# Test in all cases: SPOT peptide array binding signal intensity (averaged, normalized) (arbitrary units (background-subtracted, floor 0; scale differs between SH3 domains)); higher = stronger binding of the SH3 domain to the peptide
# AgAbp1 = biological target: AgAbp1
# How it was run: (§1)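 Detection of bound protein relied on anti-GST antibody, an HRP anti-mouse secondary and luminol, with imaging and quantification in Genespotter. The bound protein was GST-fused SH3 domains from four yeast species, incubated at 10 μg/ml overnight at 4°C in TBS-based blocking buffer on cellulose membranes carrying synthetic 15-mer peptides with cysteines replaced by serines. Binding signal is normalized, background-subtracted spot intensity averaged over replicates, in arbitrary units that differ between domains.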
# AgBbc1 = biological target: AgBbc1
# How it was run: as §1
# AgBem1-D1 = biological target: AgBem1-D1
# How it was run: as §1
# AgBzz1-D1 = biological target: AgBzz1-D1
# How it was run: as §1
# AgBzz1-D2 = biological target: AgBzz1-D2
# How it was run: as §1
# AgCyk3 = biological target: AgCyk3
# How it was run: as §1
# AgFus1 = biological target: AgFus1
# How it was run: as §1
# AgHof1 = biological target: AgHof1
# How it was run: as §1
# AgHse1 = biological target: AgHse1
# How it was run: as §1
# AgLsb1 = biological target: AgLsb1
# How it was run: as §1
# AgLsb4 = biological target: AgLsb4
# How it was run: as §1
# AgMyo5 = biological target: AgMyo5
# How it was run: as §1
# AgNbp2 = biological target: AgNbp2
# How it was run: as §1
# AgRvs167 = biological target: AgRvs167
# How it was run: as §1
# AgSho1 = biological target: AgSho1
# How it was run: as §1
# AgSla1-D1-D2 = biological target: AgSla1-D1-D2
# How it was run: as §1
# AgSla1-D3 = biological target: AgSla1-D3
# How it was run: as §1
# CaAbp1-D1 = biological target: CaAbp1-D1
# How it was run: as §1
# CaAbp1-D2 = biological target: CaAbp1-D2
# How it was run: as §1
# CaBbc1 = biological target: CaBbc1
# How it was run: as §1
# CaBem1-D1 = biological target: CaBem1-D1
# How it was run: as §1
# CaBzz1-D1 = biological target: CaBzz1-D1
# How it was run: as §1
# CaBzz1-D2 = biological target: CaBzz1-D2
# How it was run: as §1
# CaCyk3 = biological target: CaCyk3
# How it was run: as §1
# CaFus1 = biological target: CaFus1
# How it was run: as §1
# CaHof1 = biological target: CaHof1
# How it was run: as §1
# CaHse1 = biological target: CaHse1
# How it was run: as §1
# CaLsb1 = biological target: CaLsb1
# How it was run: as §1
# CaLsb4 = biological target: CaLsb4
# How it was run: as §1
# CaMyo5 = biological target: CaMyo5
# How it was run: as §1
# CaNbp2 = biological target: CaNbp2
# How it was run: as §1
# CaRvs167 = biological target: CaRvs167
# How it was run: as §1
# CaRvs167-3 = biological target: CaRvs167-3
# How it was run: as §1
# CaSho1 = biological target: CaSho1
# How it was run: as §1
# CaSla1-D1-D2 = biological target: CaSla1-D1-D2
# How it was run: as §1
# CaSla1-D3 = biological target: CaSla1-D3
# How it was run: as §1
# ScAbp1 = biological target: ScAbp1
# How it was run: as §1
# ScBbc1 = biological target: ScBbc1
# How it was run: as §1
# ScBem1-D1 = biological target: ScBem1-D1
# How it was run: as §1
# ScBzz1-D1 = biological target: ScBzz1-D1
# How it was run: as §1
# ScBzz1-D2 = biological target: ScBzz1-D2
# How it was run: as §1
# ScCyk3 = biological target: ScCyk3
# How it was run: as §1
# ScFus1 = biological target: ScFus1
# How it was run: as §1
# ScHof1 = biological target: ScHof1
# How it was run: as §1
# ScHse1 = biological target: ScHse1
# How it was run: as §1
# ScLsb1 = biological target: ScLsb1
# How it was run: as §1
# ScLsb2 = biological target: ScLsb2
# How it was run: as §1
# ScLsb3 = biological target: ScLsb3
# How it was run: as §1
# ScLsb4 = biological target: ScLsb4
# How it was run: as §1
# ScMyo3 = biological target: ScMyo3
# How it was run: as §1
# ScMyo5 = biological target: ScMyo5
# How it was run: as §1
# ScNbp2 = biological target: ScNbp2
# How it was run: as §1
# ScPex13 = biological target: ScPex13
# How it was run: as §1
# ScRvs167 = biological target: ScRvs167
# How it was run: as §1
# ScSho1 = biological target: ScSho1
# How it was run: as §1
# ScSla1-D1-D2 = biological target: ScSla1-D1-D2
# How it was run: as §1
# ScSla1-D3 = biological target: ScSla1-D3
# How it was run: as §1
# SpAbp1-D1 = biological target: SpAbp1-D1
# How it was run: as §1
# SpBbc1 = biological target: SpBbc1
# How it was run: as §1
# SpBzz1-D1 = biological target: SpBzz1-D1
# How it was run: as §1
# SpBzz1-D2 = biological target: SpBzz1-D2
# How it was run: as §1
# SpCyk3 = biological target: SpCyk3
# How it was run: as §1
# SpHof1 = biological target: SpHof1
# How it was run: as §1
# SpHof1-2 = biological target: SpHof1-2
# How it was run: as §1
# SpHof1-3 = biological target: SpHof1-3
# How it was run: as §1
# SpHse1 = biological target: SpHse1
# How it was run: as §1
# SpLsb1 = biological target: SpLsb1
# How it was run: as §1
# SpLsb4 = biological target: SpLsb4
# How it was run: as §1
# SpMyo1 = biological target: SpMyo1
# How it was run: as §1
# SpNbp2 = biological target: SpNbp2
# How it was run: as §1
# SpPex13 = biological target: SpPex13
# How it was run: as §1
# SpRvs167 = biological target: SpRvs167
# How it was run: as §1
# SpSla1-D1-D2 = biological target: SpSla1-D1-D2
# How it was run: as §1
# SpSla1-D3 = biological target: SpSla1-D3
# How it was run: as §1
binder,measurement,setting,value
KNRKNLPTIPIRLSG,SPOT peptide array binding signal intensity,AgAbp1,4080
same,SPOT peptide array binding signal intensity,AgBbc1,456
same,SPOT peptide array binding signal intensity,AgBem1-D1,144
same,SPOT peptide array binding signal intensity,AgBzz1-D1,104
same,SPOT peptide array binding signal intensity,AgBzz1-D2,35
same,SPOT peptide array binding signal intensity,AgCyk3,1
same,SPOT peptide array binding signal intensity,AgFus1,63
same,SPOT peptide array binding signal intensity,AgHof1,240
same,SPOT peptide array binding signal intensity,AgHse1,206
same,SPOT peptide array binding signal intensity,AgLsb1,318
same,SPOT peptide array binding signal intensity,AgLsb4,108
same,SPOT peptide array binding signal intensity,AgMyo5,≤ 0
same,SPOT peptide array binding signal intensity,AgNbp2,1360
same,SPOT peptide array binding signal intensity,AgRvs167,5.83
same,SPOT peptide array binding signal intensity,AgSho1,4630
same,SPOT peptide array binding signal intensity,AgSla1-D1-D2,402
same,SPOT peptide array binding signal intensity,AgSla1-D3,7
same,SPOT peptide array binding signal intensity,CaAbp1-D1,1420
same,SPOT peptide array binding signal intensity,CaAbp1-D2,3510
same,SPOT peptide array binding signal intensity,CaBbc1,1560
same,SPOT peptide array binding signal intensity,CaBem1-D1,22
same,SPOT peptide array binding signal intensity,CaBzz1-D1,221
same,SPOT peptide array binding signal intensity,CaBzz1-D2,67.2
same,SPOT peptide array binding signal intensity,CaCyk3,8
same,SPOT peptide array binding signal intensity,CaFus1,382
same,SPOT peptide array binding signal intensity,CaHof1,0.25
same,SPOT peptide array binding signal intensity,CaHse1,28.2
same,SPOT peptide array binding signal intensity,CaLsb1,0.5
same,SPOT peptide array binding signal intensity,CaLsb4,1340
same,SPOT peptide array binding signal intensity,CaMyo5,≤ 0
same,SPOT peptide array binding signal intensity,CaNbp2,398
same,SPOT peptide array binding signal intensity,CaRvs167,283
same,SPOT peptide array binding signal intensity,CaRvs167-3,23.8
same,SPOT peptide array binding signal intensity,CaSho1,1100
same,SPOT peptide array binding signal intensity,CaSla1-D1-D2,672
same,SPOT peptide array binding signal intensity,CaSla1-D3,≤ 0
same,SPOT peptide array binding signal intensity,ScAbp1,634
same,SPOT peptide array binding signal intensity,ScBbc1,46.8
same,SPOT peptide array binding signal intensity,ScBem1-D1,19
same,SPOT peptide array binding signal intensity,ScBzz1-D1,35.5
same,SPOT peptide array binding signal intensity,ScBzz1-D2,7
same,SPOT peptide array binding signal intensity,ScCyk3,17
same,SPOT peptide array binding signal intensity,ScFus1,63
same,SPOT peptide array binding signal intensity,ScHof1,3
same,SPOT peptide array binding signal intensity,ScHse1,582
same,SPOT peptide array binding signal intensity,ScLsb1,462
same,SPOT peptide array binding signal intensity,ScLsb2,824
same,SPOT peptide array binding signal intensity,ScLsb3,2010
same,SPOT peptide array binding signal intensity,ScLsb4,80
same,SPOT peptide array binding signal intensity,ScMyo3,4.5
same,SPOT peptide array binding signal intensity,ScMyo5,1
same,SPOT peptide array binding signal intensity,ScNbp2,1180
same,SPOT peptide array binding signal intensity,ScPex13,148
same,SPOT peptide array binding signal intensity,ScRvs167,774
same,SPOT peptide array binding signal intensity,ScSho1,5890
same,SPOT peptide array binding signal intensity,ScSla1-D1-D2,2930
same,SPOT peptide array binding signal intensity,ScSla1-D3,27.8
same,SPOT peptide array binding signal intensity,SpAbp1-D1,1210
same,SPOT peptide array binding signal intensity,SpBbc1,5.5
same,SPOT peptide array binding signal intensity,SpBzz1-D1,512
same,SPOT peptide array binding signal intensity,SpBzz1-D2,1.5
same,SPOT peptide array binding signal intensity,SpCyk3,23.5
same,SPOT peptide array binding signal intensity,SpHof1,1400
same,SPOT peptide array binding signal intensity,SpHof1-2,2230
same,SPOT peptide array binding signal intensity,SpHof1-3,1490
same,SPOT peptide array binding signal intensity,SpHse1,166
same,SPOT peptide array binding signal intensity,SpLsb1,510
same,SPOT peptide array binding signal intensity,SpLsb4,2330
same,SPOT peptide array binding signal intensity,SpMyo1,25
same,SPOT peptide array binding signal intensity,SpNbp2,336
same,SPOT peptide array binding signal intensity,SpPex13,9.5
same,SPOT peptide array binding signal intensity,SpRvs167,1010
same,SPOT peptide array binding signal intensity,SpSla1-D1-D2,1490
same,SPOT peptide array binding signal intensity,SpSla1-D3,6
RSVKRPRRAPRPVVS,SPOT peptide array binding signal intensity,CaNbp2,1160
same,SPOT peptide array binding signal intensity,CaRvs167,20.3
same,SPOT peptide array binding signal intensity,CaRvs167-3,26.5
same,SPOT peptide array binding signal intensity,CaSho1,198
same,SPOT peptide array binding signal intensity,CaSla1-D1-D2,990
same,SPOT peptide array binding signal intensity,CaSla1-D3,0.5
same,SPOT peptide array binding signal intensity,ScAbp1,113
same,SPOT peptide array binding signal intensity,ScBbc1,306
same,SPOT peptide array binding signal intensity,ScBem1-D1,46.5
same,SPOT peptide array binding signal intensity,ScBzz1-D1,11.5
same,SPOT peptide array binding signal intensity,ScBzz1-D2,26
same,SPOT peptide array binding signal intensity,ScCyk3,32
same,SPOT peptide array binding signal intensity,ScFus1,260
same,SPOT peptide array binding signal intensity,ScHof1,5.25
same,SPOT peptide array binding signal intensity,ScHse1,1150
same,SPOT peptide array binding signal intensity,ScLsb1,156
same,SPOT peptide array binding signal intensity,ScLsb2,31.5
same,SPOT peptide array binding signal intensity,ScLsb3,3170
same,SPOT peptide array binding signal intensity,ScLsb4,192
same,SPOT peptide array binding signal intensity,ScMyo3,1
same,SPOT peptide array binding signal intensity,ScMyo5,4.25
same,SPOT peptide array binding signal intensity,ScNbp2,2270
same,SPOT peptide array binding signal intensity,ScPex13,2.75
same,SPOT peptide array binding signal intensity,ScRvs167,75
same,SPOT peptide array binding signal intensity,ScSho1,344
same,SPOT peptide array binding signal intensity,ScSla1-D1-D2,839
same,SPOT peptide array binding signal intensity,ScSla1-D3,15.8
same,SPOT peptide array binding signal intensity,SpAbp1-D1,146
same,SPOT peptide array binding signal intensity,SpBbc1,12
same,SPOT peptide array binding signal intensity,SpBzz1-D1,250
same,SPOT peptide array binding signal intensity,SpBzz1-D2,≤ 0
same,SPOT peptide array binding signal intensity,SpCyk3,2
same,SPOT peptide array binding signal intensity,SpHof1,268
same,SPOT peptide array binding signal intensity,SpHof1-2,7
same,SPOT peptide array binding signal intensity,SpHof1-3,748
same,SPOT peptide array binding signal intensity,SpHse1,234
same,SPOT peptide array binding signal intensity,SpLsb1,214
same,SPOT peptide array binding signal intensity,SpLsb4,2230
same,SPOT peptide array binding signal intensity,SpMyo1,16
same,SPOT peptide array binding signal intensity,SpNbp2,412
same,SPOT peptide array binding signal intensity,SpPex13,10.5
same,SPOT peptide array binding signal intensity,SpRvs167,11.2
same,SPOT peptide array binding signal intensity,SpSla1-D1-D2,≤ 0
same,SPOT peptide array binding signal intensity,SpSla1-D3,3
